PubChem BioAssay AID1347417 (National Center for Advancing Translational Sciences (NCATS), 2020)
The campaign covered roughly 120,000 compounds. About 5,300 (4.4%) were called active. Roughly 22% stayed inconclusive and do not appear here. Calls follow the shape of the dose curve; as a rule, active = well fitted inhibition curve with a large enough effect; inconclusive = small, poorly fitted or top-dose-only effect; inactive = no such curve, though single readings can be large or run the other way. The entries come from a sample that favours actives as a whole. A call without a number means that no potency is given here.

Test: qHTS Primary assay for Inhibitors of Plasmodium falciparum Dd2 growth in vitro; also: nearly all actives have a fitted effect of over 65% in size
Conditions: P. falciparum Dd2 growth, SYBR Green, 72 h; series mostly up to 28.9 µM
Summary of the method: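 Infected erythrocytes (Dd2, 0.3% parasitemia, 2.5% hematocrit final) are added to compound in RPMI-1640/Albumax II medium, grown 72 h at 37C in low oxygen, then lysed with saponin/Triton-X containing SYBR Green and read by fluorescence.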
Potency is read from the fitted curve at half-maximal effect.

| SMILES | Potency |
| --- | --- |
| COc1ccc(C(=O)N[C@H](c2cnn(C)c2)C2CC(O)C2)c(F)c1F (some centres undefined) | inactive |
| CC(=O)c1ccc(NC(=O)C2CCN(S(=O)(=O)c3c(C)noc3/C=C/c3ccc(C)cc3)CC2)cc1 | inactive |
| Cc1ccc(-c2nocc2CCC(=O)N2CCN(c3ccccc3F)CC2)cc1 | inactive |
| O=C1CC(c2ccccc2)N(C(=O)CNC(=O)c2cnccn2)CCCCCCN1 (centres undefined) | inactive |
| CCN1c2cc(C(=O)NCc3cccc(F)c3)ccc2C(=O)N2CCCCCC21 (centres undefined) | 3.55 µM (active) |
| CCOc1ccccc1C(=O)N1CCC2(CC1)CN(C(C)=O)CC2COC (centres undefined) | inactive |
| COc1ccc(CNC(=O)N2CCCCC2c2noc(COCC3CC3)n2)cc1 (centres undefined) | inactive |
| Cc1ccccc1CN1CCC(N2CCCC(C(=O)NC3CC3)C2)CC1 (centres undefined) | inactive |
| c1ccc(CN2CCNc3cc(NCc4cccnc4)ncc3C2)cc1 | inactive |
| Cc1noc(C)c1-c1cc(-c2cncnc2)cn2cncc12 | inactive |
| CSc1nc(-c2ccc(F)cc2)nc2c1Cc1c(CO)cnc(C)c1O2 | inactive |
| Cn1cc(-c2cc(-c3cccnc3)c3cncn3c2)cn1 | inactive |
| O=C1NCCCCCCN(Cc2ccncc2)[C@@H]2CN(C(=O)Nc3ccc4c(c3)OCCO4)CC[C@@H]12 | inactive |
| CN(C)C[C@@H]1CN(Cc2ccccn2)C[C@H]1NC(=O)c1cc(Cl)ccc1F | inactive |
| Cc1ccc(CN2CCCC23Cc2ccccc2CNC3=O)cc1C (centres undefined) | inactive |
| O=C1NCCCCCN(Cc2cccnc2)[C@@H]2CN(C(=O)C3CCCCC3)CC[C@@H]12 | inactive |
| Cc1c(Cl)cccc1NC(=O)C1CCCN(c2ncnc3onc(C)c23)C1 (centres undefined) | inactive |
| Cc1ccc(C(=O)Nc2ccc3c(N4CCCCC4)ncnc3c2)s1 | 5.01 µM (active) |
| NS(=O)(=O)c1ccc(F)c(C(=O)NCc2ccc3nonc3c2)c1 | inactive |
| CCOc1cc(=O)n2c(c1C(=O)Nc1ccc(F)cc1F)CCCC2 | inactive |
| CS(=O)(=O)N(C1CCOCC1)C1CCN(C(=O)CC2CCCC2)CC1 | inactive |
| CC1CCCN(c2cc3c(cc2F)c(=O)c(S(=O)(=O)c2cccc(Cl)c2)cn3Cc2ccccc2)C1 (centres undefined) | inactive |
| O=C(Cn1ccn2nc(-c3ccccc3)c(CO)c2c1=O)Nc1ccc2c(c1)CCC2 | inactive |
| CC(=O)c1ccc(NC(=O)COc2ccccc2-c2nc(-c3ccccc3)no2)cc1 | inactive |

| SMILES | Potency |
| --- | --- |
| COc1ccc(-c2cc(-c3cnc4[nH]ccc4c3)cn3cncc23)cn1 | 4.47 µM (active) |
| Cc1cc(CNC(=O)C2CCCN(C3CCN(CCc4ccccc4)CC3)C2)on1 (centres undefined) | inactive |
| Cc1ccc2oc3c(c(=O)c2c1)C(c1ccc([N+](=O)[O-])cc1)N(CCCN1CCOCC1)C3=O (centres undefined) | 10 µM (active) |
| O=C1Nc2ccccc2C12CCN([S+](=O)([O-])c1cccc(C(F)(F)F)c1)C2 (centres undefined) | inactive |
| Cc1sc2cc(C(=O)N(C)C)[nH]c2c1CN1CCCCC1 | inactive |
| CC(=O)c1c(C)n(S(=O)(=O)c2ccc(Cl)cc2)c2ccc(NS(=O)(=O)c3ccc(Cl)cc3)cc12 | 11.2 µM (active) |
| Cc1ccc(CN2CCC(C3CCN(C)CC3)C2)o1 (centres undefined) | inactive |
| Cn1nccc1CN1CCc2nc(C3CC3)nc(-c3ccc(O)cc3)c2C1 | inactive |
| CCCC(=O)N1CCC(N2C(=O)C(O)C23CCCCC3)CC1 (centres undefined) | inactive |
| COc1ccc(-c2ccc3c(c2)C(=O)N2CCN(C(=O)CC4(CC(=O)O)CCCC4)C[C@H]2C(=O)N3)cc1 | inactive |
| COc1ccc(NC(=O)CSc2nccn2C2CCCC2)cc1OC | inactive |
| Cc1ccc(Cn2c(=O)n(CCCC(=O)NCc3ccccc3Cl)c(=O)c3ccccc32)cc1 | inactive |
| OC[C@@H]1CN(Cc2cccnc2)C[C@H]1c1ccncc1 | inactive |
| O=C(Cc1cccs1)NC1CCCN(c2cc(-c3ccccc3)[nH]n2)C1 (centres undefined) | inactive |
| COc1cc(Nc2nc(-c3ccc(OC)c(OC)c3)nc3ccccc23)cc(OC)c1 | 8.91 µM (active) |
| CCn1cc(CN2CC[C@H]3C(=O)NCCCCCCN(Cc4ccncc4)[C@@H]3C2)c(C)n1 | inactive |
| COc1ccccc1CNC(=O)c1cc2c(s1)CCN(C(=O)c1ccccc1)C2 | inactive |
| C=CCCC(CN1CCCC1)Oc1cncc(C(=O)N2CCCC2)n1 (centres undefined) | 7.94 µM (active) |
| CCn1cc(-c2ccc(OC)cc2)cc1C(=O)N1CCC(C)CC1 | inactive |
| O=C(NCCC1CCN(C(=O)Nc2cccc(F)c2)CC1)c1ccco1 | inactive |
| Cc1ccc(CNC(=O)c2ccc3c(c2)N(C)C2CCCCN2C3=O)cc1C (centres undefined) | inactive |
| COc1ccc(-c2nc(C(C)C)nc3c2CN(C(=O)c2ccc(C(F)(F)F)cc2)CC3)cc1 | inactive |
| Cc1ccc(C(=O)N2C[C@@H](Oc3cccnc3)C[C@H]2C(=O)N2CCOCC2)s1 | inactive |
| Cc1ccc2c(c1)N1C(=O)OC[C@@H]1CCN(C(=O)Nc1ccccc1)C2 | inactive |

| SMILES | Potency |
| --- | --- |
| CC1CCC2(CC1)OCC(C(=O)NCc1ccc3c(c1)OCO3)N2C(=O)c1ccccc1F (centres undefined) | inactive |
| O=C(NC1CCN(c2cc(-c3ccc(Cl)cc3)[nH]n2)CC1)c1ccccc1F | inactive |
| NC(=O)c1cccc(-c2ccc3c(n2)CN(Cc2ccc(C(F)(F)F)cc2)C(=O)CO3)c1 | inactive |
| CN1C(=O)c2[nH]nc(-c3ccc(F)cc3)c2C1c1ccccn1 (centres undefined) | inactive |
| O=C(Cn1cc(SCc2cccc(Cl)c2)c2ccccc21)N1CCCCC1 | inactive |
| O=C(Nc1cccc(Cl)c1)[C@@H]1C[C@@H](c2ccc(F)cc2)N([S+](=O)([O-])c2cccnc2)C1 | inactive |
| O=C(COc1ccccc1)NCc1ccc2c(c1)CCN2C(=O)c1ccc(F)cc1 | inactive |
| c1cc(-c2ccsc2)n2nc(C3CCCO3)nc2n1 (centres undefined) | inactive |
| COc1ccccc1CNC(=O)CCn1c(=O)c2ccccc2n(CC(=O)Nc2cccc(Cl)c2)c1=O | inactive |
| CCn1ncc(N2CCC(NC(=O)c3ccccc3OC)CC2)cc1=O | inactive |
| O=C1Nc2ccccc2CC12CCCN2Cc1ccccc1 (centres undefined) | 10 µM (active) |
| C=C(C)CN(CC)C(=O)c1c(C)oc2c1CN(Cc1cccc(F)c1)CC2 | 8.91 µM (active) |
| CN1c2cc(C(=O)N3CCC(C(N)=O)CC3)ccc2C(=O)N2CCCCC21 (centres undefined) | inactive |
| COc1ccc(-c2[nH]nc3ncc(-c4ccccc4)nc23)c(C)c1 | inactive |
| COc1ccc(CNC(=O)[C@@H]2Cc3cn(Cc4ccncc4)c4cccc(c34)[C@H](CC(C)C)N2)cc1 | inactive |
| CCc1cc(=O)n(CC(=O)Nc2cccc(C(C)=O)c2)c(-c2ccccc2)n1 | inactive |
| CCc1ccc(NC(=O)c2cnc3c(-c4ccccc4)c(C)nn3c2C)cc1 | inactive |
| COc1ccc(C(C(=O)O)N2CCCN(c3ccc(F)cc3)CC2)cc1F (centres undefined) | inactive |
| CCn1cc(CN2CCC(N3CC(OCC4CC4)C34CCCCC4)CC2)cn1 (centres undefined) | 1.41 µM (active) |
| CCOc1ccc(C(=O)Nc2ccc3nc4c(c(Nc5ccccc5OC)c3c2)CCCC4)cc1 | 11.2 µM (active) |
| COc1ccccc1CCC(=O)N1CCC[C@H]1c1nc(-c2ccccc2)no1 | inactive |
| NC(=O)c1ccc(OC2CCN(C(=O)CCc3ccccc3)C2)nc1 (centres undefined) | inactive |
| Cc1ccccc1CSc1nc(-c2ccccc2)nc2c1Cc1c(CO)cnc(C)c1O2 | 3.98 µM (active) |
| COCC(=O)NC[C@H]1CCN(Cc2cn(C)c3ccccc23)C[C@H]1N(C)C | inactive |

| SMILES | Potency |
| --- | --- |
| COc1ccc(CC(=O)NC[C@@H]2C=C(C)[C@H](Cc3nc4ccncc4[nH]3)C[C@H]2C(C)C)cc1 | inactive |
| COCC1CN(C(C)=O)CC12CCN(C(=O)NCc1cccc(OC)c1)CC2 (centres undefined) | inactive |
| CCc1cccc(-n2nnnc2N2CCN(C(=O)Nc3ccc(C)c(OC)c3)CC2)c1 | inactive |
| CCCCNC(=O)C1CCN(C(=O)c2nnn3c2COC(c2ccc(C)cc2)C3)CC1 (centres undefined) | inactive |
| O=C(NCc1cccnc1)c1nc(-c2ccc(Cl)nc2)c2cnccn12 | inactive |
| CCN1CCc2nc3sc(C(=O)Nc4ccccc4OC(F)(F)F)c(N)c3cc2C1 | 10 µM (active) |
| CCc1cc(NCCS(=O)(=O)CC)n2nccc2n1 | inactive |
| Cc1ccc(-c2cn3c(n2)sc2cc(C(=O)NCCCc4ccccc4)ccc23)cc1 | inactive |
| c1cc(CN2CCOC[C@H]2c2ncc(-c3ccncc3)[nH]2)ccn1 | inactive |
| Cc1ccccc1NC(=O)c1cc2cn(C(C)C)cc2s1 | 8.91 µM (active) |
| CN1CCOC(CNc2ncc(C(C)(C)C(=O)O)c(N3CCOCC3)n2)C1 (centres undefined) | inactive |
| CCOc1ccc(NC(=O)Cn2c(-c3ccc(F)cc3)nc(C)cc2=O)cc1 | inactive |
| COc1cccc(NC(=O)C(=O)NCC(c2ccc3c(c2)OCO3)N2CCN(C)CC2)c1 (centres undefined) | 7.94 µM (active) |
| COc1cc(NC(=O)c2nc3ccccc3nc2C)cc(OC)c1OC | inactive |
| COc1ccccc1-c1cc(-c2cn[nH]c2)c2cncn2c1 | 12.6 µM (active) |
| CN1CC(=O)N(c2ccccc2F)Cc2c(NCCc3ccc(F)cc3)ncnc21 | inactive |
| COc1ccc(Cn2ccnc2SCC(=O)Nc2ccc3c(c2)OCO3)cc1 | inactive |
| Fc1ccc(CNC2(Cc3cc(-c4ccc(F)cc4)on3)COC2)cc1 | inactive |
| O=C1CCN(C(=O)CN2CCCCCC2)CCCC(c2nc(-c3ccccc3)no2)CCN1 (centres undefined) | inactive |
| Cc1ccccc1OCCSc1nc2ccc(NC(=O)c3ccco3)cc2s1 | 2.24 µM (active) |
| C=CCN(C)C(=O)[C@@H](C)C1CC[C@@]2(C)Cc3sc(Nc4c(Cl)cccc4Cl)nc3[C@@H](C)[C@@H]2[C@H]1O (some centres undefined) | inactive |
| COc1ccc(-c2cc3c(nc2-c2ccccc2)nc(C(=O)NCCN(C)C)n3C)cc1OC | 3.98 µM (active) |
